Consider nine molecules from PubChem BioAssay.

The term AC50 denotes the concentration at which the activity in the assay is half-maximal. A word on the IC50: it is the concentration at which inhibition is half-maximal.

SMILES strings stand for the structures. Inconclusive results are not listed. Active and inactive are the calls of the source. Unless noted, no cut-off is given here; in the data, nearly all actives have IC50 up to about 30 µM.

A short description of one test: JHH-DIPG-1 glioma cell viability, MIPE5.0 library, CellTiter-Glo luminescence, qHTS (AID 1347067; cut-off not given, nearly all actives have AC50 up to about 26 µM;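 note: cells exposed to compound for 48 hours before readout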). The note with it: JHH-DIPG-1 glioma viability, CellTiter-Glo ATP luminescence. (In general: Cellular ATP, detected with luciferase, serves as a proxy for viable cell number.)
For the molecule `COc1cc2ncn(-c3cc(OCc4ccccc4S(C)(=O)=O)c(C#N)s3)c2cc1OC`, the molecule was called inactive.

For the molecule `Cn1c(=O)c(Oc2ccc(F)cc2F)cc2cnc(NC3CCOCC3)nc21`, the outcome was inactive.

On to `COc1ccc(-c2oc3ncnc(N)c3c2-c2ccc(NC(=O)Nc3cc(C(F)(F)F)ccc3F)cc2)cc1`, for which the AC50 is 9.34 µM (active).

Turning to `CN(C)CCOc1ccc(-c2nc(-c3ccc4c(c3)CC/C4=N\O)c(-c3ccncc3)[nH]2)cc1`, the AC50 is 16.6 µM (active).

`COc1ccc(COc2ccc(Cc3cnc(N)nc3N)cc2OC)cc1`: the outcome was inactive.

With `Cn1cc(C2=C(c3c4n(c5ccccc35)CCC(CN)C4)C(=O)NC2=O)c2ccccc21` (stereo not drawn), the molecule was called inactive.

Another test in a line: SU-DIPG-XXV glioma cell viability, MIPE5.0 library, qHTS (AID 1347068).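 For IC50: cells exposed to compound for 48 hours before viability readout.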
Details: not given
(In qHTS, concentration-response curves come from the screen itself.)
Take `NC(=O)c1ccc(-c2nc(-c3ccc4c(c3)OCO4)c(-c3ccccn3)[nH]2)cc1`: the call was inactive.

For `O=C1NC(=O)C(c2c[nH]c3ccccc23)=C1c1c[nH]c2ccccc12`, the concentration for half-maximal inhibition (IC50) is 18.6 µM (active).

As to `COc1cc2ncn(-c3cc(OCc4ccccc4S(C)(=O)=O)c(C#N)s3)c2cc1OC`, the call was inactive.

For `Cn1cc(/C=C2\C(=O)Nc3cccnc32)c2ccccc21`, the molecule was classed as inactive.

Regarding `Cn1c(=O)c(Oc2ccc(F)cc2F)cc2cnc(NC3CCOCC3)nc21`, the call was inactive.

Consider `COc1ccc(COc2ccc(Cc3cnc(N)nc3N)cc2OC)cc1`, for which the call was inactive.

As for `Cn1cc(C2=C(c3c4n(c5ccccc35)CCC(CN)C4)C(=O)NC2=O)c2ccccc21` (stereo not drawn), the result was inactive.
